The values that follow come from PubChem BioAssay AID2796 (The Scripps Research Institute Molecular Screening Center, 2010).

The whole screen tested about 320,000 compounds, of which about 8,000 (2.5%) were called active. The entries come from a sample that favours actives as a whole. Values without a mark were called inactive. Cut-off read from the data, not from the text of the source: active = activation above about 47%; inactive = the rest.

Chain of Aryl hydrocarbon receptor (Homo sapiens) (P35869 whole entry, looked up): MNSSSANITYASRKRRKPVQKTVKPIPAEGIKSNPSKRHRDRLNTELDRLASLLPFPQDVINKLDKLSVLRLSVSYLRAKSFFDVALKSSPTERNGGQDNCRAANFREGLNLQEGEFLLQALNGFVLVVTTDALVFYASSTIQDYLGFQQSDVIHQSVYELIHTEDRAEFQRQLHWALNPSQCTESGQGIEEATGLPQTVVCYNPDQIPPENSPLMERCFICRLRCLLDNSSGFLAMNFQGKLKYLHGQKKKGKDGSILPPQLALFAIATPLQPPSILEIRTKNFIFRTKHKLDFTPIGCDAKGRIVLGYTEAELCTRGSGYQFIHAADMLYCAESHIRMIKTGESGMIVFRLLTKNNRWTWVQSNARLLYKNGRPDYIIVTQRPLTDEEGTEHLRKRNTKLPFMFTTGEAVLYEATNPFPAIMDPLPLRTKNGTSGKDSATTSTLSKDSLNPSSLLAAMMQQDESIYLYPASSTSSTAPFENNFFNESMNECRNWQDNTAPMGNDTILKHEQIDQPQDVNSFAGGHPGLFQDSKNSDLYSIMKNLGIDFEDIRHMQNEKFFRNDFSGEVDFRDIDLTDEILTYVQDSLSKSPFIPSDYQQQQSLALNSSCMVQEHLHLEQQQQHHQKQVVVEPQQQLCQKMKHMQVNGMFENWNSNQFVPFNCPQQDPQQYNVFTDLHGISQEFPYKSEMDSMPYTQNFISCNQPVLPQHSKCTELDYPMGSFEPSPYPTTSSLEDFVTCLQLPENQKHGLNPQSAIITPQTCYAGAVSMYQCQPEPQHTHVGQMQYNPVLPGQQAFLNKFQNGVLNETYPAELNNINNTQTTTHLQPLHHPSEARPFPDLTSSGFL

This experiment concerns the target Aryl hydrocarbon receptor (Homo sapiens) (UniProt P35869). Briefly: AHR activators, primary screen, cell-based, luminescence, luciferase reporter, human (AID 2796).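 Note: 0% = vehicle wells and 100% = reference agonist.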 Conditions: AHR-responsive luciferase reporter cells, at 5 µM, hits give high values. In general terms: A reporter such as luciferase makes a cellular process visible.
Regarding `CCOC(=O)Cc1ncccc1C(=O)Nc1ccc(OC)cc1`, the activation is 2.4%.
To `Cc1cccc(N(C)C(=O)c2cc3c(=O)[nH]c4ccc(C)cc4c3s2)c1` belongs 39%.
The figure for `COc1ccccc1Oc1ccc(N/C=C2/CCCC2=O)cc1` is 0.2%.
Take `COc1ccc(CCN(C(=O)COc2ccccc2)c2nc(-c3ccccc3)cs2)cc1OC`: the activation is 23.4%.
The figure for `O=C(N/N=C/c1c[nH]c2ccccc12)c1cc2ccccc2o1` is 99% (active).
For `NS(=O)(=O)c1ccc(-c2ccc(/C=C3\SC(=O)NC3=O)o2)cc1`, the activation was 125% (active).
As to `Cc1cccc(N=C2SC(C)CN2C(=O)CN2C(=O)NC3(CCCC3)C2=O)c1` (centres undefined), the activation is 2.39%.
To `CCCCn1c(SCC(=O)N2CCOCC2)nc2c1c(=O)n(C)c(=O)n2C` belongs 0.02%; to `CCC(=O)c1ccc(OCC(=O)OCC(=O)N2CCc3ccccc3C2)cc1`, -1.4%.
To `Cc1ccc(NC(=O)Nc2cccnc2)cc1` belongs 83.7% (active); to `Cc1ccc(F)cc1NC(=O)CSCc1c(C)noc1C`, -0.17%.
To `CC(NC(=O)COc1ccc(-c2ccccc2)cc1)C1CCCO1` (centres undefined) belongs 19.8%; to `CC(C)n1cnc2c(Nc3cccc(Cl)c3)nc(N(CCO)CCCO)nc21`, 95.2% (active); to `COc1ccc(C(=O)Nc2cc(S(=O)(=O)N3CCCC3)ccc2Cl)cc1`, 3.58%.
Turning to `CC(C)N1C(=S)SC(C)(C)C1n1oc(=O)n(-c2ccc(Cl)c(Cl)c2)c1=O` (centres undefined), the activation was 7.15%.
The figure for `O=C(CSc1nc2ccccc2[nH]1)Nc1nc(-c2ccccc2)c(-c2ccccc2)o1` is 5.78%; for `Cn1nnnc1SCC(=O)Nc1sccc1C(N)=O` it is -1.01%.
`CCn1ccnc1CN(C)Cc1nc(-c2ccc3c(c2)OCO3)no1`: the activation was 86.7% (active).
Turning to `Brc1c(CSc2nncc3ccccc23)nc2ccccn12`, the activation is 48.9% (active).
The figure for `COc1ccc2c(c1)CC[C@@H]1[C@@H]2CC[C@]2(C)C(=O)CC[C@@H]12` is -1.47%; for `Nc1ncnc2c1ncn2[C@@H]1O[C@H](CNCc2cccn2-c2nccs2)[C@@H](O)[C@H]1O` it is -1.49%; for `O=C(NNS(=O)(=O)c1ccc(F)cc1)C1CCCCC1` it is -0.99%.
Take `COc1cccc2sc3cc(NCC[C@@H]4CCCN4C)ccc3c(=O)c12`: the activation is 72.2% (active).
To `CCNC(=O)c1cnn(-c2ccccc2)c1-c1ccccc1` belongs 0.69%; to `C/C(=N\NC(=O)C(N)=O)c1ccc2c(c1)OCCO2`, 3.27%; to `Cc1c(C(=O)OCC(=O)N2CCCC2=O)oc2ccccc12`, 1.38%.
As to `CC1CN(C(=O)c2ccc3c(c2)OCO3)OC(c2ccccc2)O1` (centres undefined), the activation is 3.64%.
For `COc1cc(/C=N/Nc2nn3cnnc3c3ccccc23)cc(OC)c1OC`, the activation is 38.4%.
The figure for `CC(C)NC(=S)Nc1cccc2cnccc12` is 15%; for `O=C(CSc1nc(O)c(Cc2ccccc2)c(=O)[nH]1)Nc1nc2c(s1)CCCC2` it is 1.1%; for `COc1ccc2nc(Nc3nc4cc5c(cc4s3)OCCO5)sc2c1` it is 53.1% (active).
As to `NC(=O)C1CCN(C(=O)COc2ccc3c4c(c(=O)oc3c2)CCC4)CC1`, the activation was -1.05%.
The figure for `S=c1[nH]cc(-c2ccc(Cl)cc2)n1-c1ccccc1` is 6.37%; for `Cc1ccc2nc(-c3ccncc3)cc(C(=O)Nc3ccc4c(c3)OCCO4)c2c1` it is 5.93%.
On to `Cc1ccc(Cl)cc1NC(=O)C1CCN(S(C)(=O)=O)CC1`, for which the activation was 7.96%.
To `Cc1cc(C)nc(Nc2ncn[nH]2)n1` belongs 2.66%; to `Cc1cc(Br)ccc1NC(=O)CN(C)C(=O)CN1C(=O)NC2(CCCC2)C1=O`, 1.62%.
The figure for `CC(C)C(=O)Nc1cccc(C(=O)Nc2ccc3c(c2)OCO3)c1` is 56% (active).
Consider `COc1cccc(C2=CC(=O)C[C@H](c3ccc(OC)c(OC)c3)C2)c1`, for which the activation is 2.2%.
Regarding `COc1ccc2[nH]c(C(=O)N/N=C/c3cc(OC)c(OC)c(OC)c3)cc2c1`, the activation was 30.9%.
To `c1ccc(-c2cc(-c3nnc4sc(-c5ccccn5)nn34)[nH]n2)cc1` belongs -8.07%; to `CC(C)(C)OC(=O)C[C@@H]1C/C=C\C[C@@H](CC(=O)NCCO)C(=O)N[C@H](Cc2c[nH]c3ccccc23)COC1=O`, 0.32%; to `Cc1ccc(C2Nc3cccc4cccc(c34)N2)cc1`, 30.3%.
For `O=C(CCc1c[nH]c2ccccc12)NCCOc1ccccc1`, the activation is 2.6%.
Take `COc1ccc(S(=O)(=O)NC(C)c2ccccc2)cc1C(=O)N1CCCCC1` (centres undefined): the activation is 2.64%.
To `Cc1ccccc1Nc1nnc(SCC(=O)c2cc3ccccc3o2)s1` belongs 26.2%; to `C#CCSc1nnc(-c2sc3ccccc3c2Cl)o1`, 89.2% (active).
On to `O=C(c1ccc(Cl)cc1)n1cnc2ccccc21`, for which the activation was -0.68%.
As for `Cc1noc(C)c1/C=N/Nc1ccc2ccccc2n1`, the activation was 83.3% (active).
Take `CSc1ncccc1C(=O)NCC(c1ccco1)N1CCCCC1` (centres undefined): the activation is 0.96%.
Turning to `CCOc1ccc(OCC)c(NC(=O)CN(C)S(=O)(=O)c2cccc3nsnc23)c1`, the activation was 53.7% (active).
To `COc1ccc(CCc2nc(-c3cccs3)no2)cc1` belongs 1.87%.
Consider `COc1ccc(-c2cc(C(=O)NCCCN3CCCC3=O)c3ccccc3n2)cc1OC`, for which the activation was 11.6%.
Consider `O=C(Nc1ccccc1C(=O)NCCCn1ccnc1)c1ccc(Cl)cc1Cl`, for which the activation was 20.3%.
For the molecule `O=C(Nc1ccncc1)c1ccc(Cl)c([N+](=O)[O-])c1`, the activation was 0.64%.
As for `N#C/C(=C(/O)COc1cccc2ccccc12)c1nc2ccccc2[nH]1`, the activation was 93.7% (active).
To `Cc1nn(-c2ccccc2)nc1C(=O)OCC(=O)N1CCCCC1C` (centres undefined) belongs 4.35%.
To `COc1ccccc1-c1nnc(-c2ccc(F)cc2)o1` belongs 33.5%; to `CCOc1cc(/C=N/NC(=O)c2cc(-c3ccccc3)nc3ccccc23)ccc1O`, 16.1%.
For the molecule `Cc1ccc2[nH]c(=O)c(CN(CCCN(C)C)C(=O)Nc3cccc(Cl)c3)cc2c1`, the activation was 0.48%.
Take `O=C(N/N=C/c1cccc(Br)c1)c1ccc(N2CCCC2=O)cc1`: the activation was -0.14%.
For the molecule `Cc1nnc(SCC(=O)Nc2cccc(N)c2)n1-c1ccccc1`, the activation is 7.29%.
To `Cc1nc(-c2ccc([N+](=O)[O-])cc2)c(-c2ccccc2)o1` belongs 1.84%.
For the molecule `COc1ccc(C(=O)Nc2ncc3c(n2)-c2ccccc2CC3)cc1`, the activation was 103% (active).
For the molecule `CC12CCC(C(=O)N3CCN(c4ncccn4)CC3)(c3nc4ccccc4nc31)C2(C)C` (centres undefined), the activation was 16.9%.
To `CCN1CCCC1CNC(=O)c1cc2c(=O)n(C)c3ccccc3c2n1C` (centres undefined) belongs 3.13%; to `COc1cc(OC)cc(C(=O)NCC(=O)N2CCCCCCC2)c1`, 17.3%; to `CCOC(=O)c1c(C)n(C)c2ccc(OC)c(NS(=O)(=O)CC)c12`, 55.7% (active).
Take `CCCCOc1ccc(Cl)cc1CSc1nncn1N`: the activation was 1.19%.
As for `Nc1ccc2nn(-c3ccc(Cl)cc3)nc2c1`, the activation was 109% (active).
To `O=C(Nc1cccnc1)c1cc([N+](=O)[O-])ccc1Cl` belongs 0.88%; to `COC(=O)CN1C(=O)C(O)=C(C(C)=O)C1c1ccc([N+](=O)[O-])cc1` (centres undefined), 0.71%; to `CN(CCN1CCOCC1)Cc1nc(-c2ccc3c(c2)OCO3)no1`, 10.5%.
For `CC[n+]1cc(C)ccc1/C=C/c1ccc(N(C)C)cc1`, the activation is -0.11%.
On to `Nc1c(C(=O)NCc2ccccc2)sc2nc3c(cc12)C(=O)CCC3`, for which the activation was 2.82%.
Turning to `CN(c1ccc(OCC(=O)OCC(=O)Nc2cccc([N+](=O)[O-])c2)cc1)S(=O)(=O)c1ccc(F)cc1`, the activation is 2%.
The figure for `CCOc1cc(/C=C(\C#N)c2nc(-c3cccs3)c(NC(C)=O)s2)ccc1O` is 8.05%.
`Cc1[nH]nc(SCC(=O)NCC(C)C)c1[N+](=O)[O-]`: the activation was -0.18%.
The figure for `Cc1cccc(Nc2nc(NCCO)nc(N3CCCC3)n2)c1` is 19.5%.
To `O=C(Nc1ccc(N2CCOCC2)nc1)c1c(F)cccc1F` belongs -5.89%.
With `CN(C)S(=O)(=O)Oc1ccccc1C(=O)Nc1ccccc1Cl`, the activation is 106% (active).
`O=C(CC12CC3CC(CC(C3)C1)C2)Nc1ccc2c(c1)COC2=O`: the activation was 0.6%.
`CC1CCCCC12NC(=O)N(CC(=O)N1CCN(c3ccccc3)CC1)C2=O` (centres undefined): the activation was 0.1%.
To `N#Cc1ccc(C(=O)Nc2cccc3cccnc23)c(F)c1` belongs -3.07%; to `O=C(Nc1ccccc1)c1cc2ccccc2[nH]1`, 160% (active); to `COc1ccccc1C(=O)Nc1ccccc1C(=O)Nc1ccccc1`, 18.5%.
In the case of `C=CCn1c(C)cc(C2=NNC(=NCC)SC2)c1C`, the activation is -11%.
The figure for `COc1ccc(-n2nc(C(=O)NCC(=O)N3CCN(c4ccccc4OC)CC3)c3ccccc3c2=O)c(OC)c1` is 3.01%; for `c1ccc(-c2nccc(-c3ccc(-n4cnc5ccccc54)cc3)n2)nc1` it is -6.06%.
Regarding `COc1ccc(/C=N/n2nnnc2N)cc1OC`, the activation is 9.89%.
For the molecule `Cc1cc(C)cc(NC(=S)NCc2ccc(F)cc2)c1`, the activation was 4.28%.
The figure for `CC(=O)c1ccc(S(=O)(=O)N2CCN(c3nc4c(C)c(C)ccc4cc3C#N)CC2)cc1` is -2.8%.
For `O=C(CCNS(=O)(=O)c1ccccc1C(F)(F)F)NCc1ccc2c(c1)OCO2`, the activation is 4.67%.
The figure for `Cc1c(C(=O)Nc2ccccn2)oc2ccc(Br)cc12` is 49.7% (active).
For `C[C@H]1CN([C@@H](C)CO)C(=O)Cc2cc(NC(=O)Cc3ccccc3)ccc2O[C@H]1CN(C)S(=O)(=O)c1cccs1`, the activation is -0.6%.
In the case of `N#C/C(=C1/CCCN1)c1ccccn1`, the activation was 0.38%.
To `Cc1ccc(Nc2nnc(SCC(=O)c3cc4ccccc4o3)s2)cc1C` belongs 52.8% (active).
To `O=C(CSc1n[nH]c(-c2cccnc2)n1)Nc1ccnc2ccccc12` belongs 8.3%; to `CN1CCc2ccccc2C1Cc1ccccc1NC(=O)c1sc2ccccc2c1Cl` (centres undefined), 11.4%.
